# Laboratory results: PubChem BioAssay (NCATS)
# Where “and” joins values, the source holds several entries; their conditions need not be identical. Equal entries are not always repeated. Results filed as inconclusive are left out. Values without a mark were called inactive. The call rests on the fitted dose curve; in most records, active means well fitted activation curve with a large enough effect in the signal ratio; inconclusive means small, poorly fitted or top-dose-only effect, or a change in a side signal; inactive means flat fitted curve, though single readings scatter; the % refers to the signal ratio.
# Assay: qHTS assay for small molecule activators of the nuclear factor-kappa B (NF-kB) signaling pathway (AID 651749); further: series mostly up to about 77 µM; % of control where 0% means no effect
# Conditions: NF-kB-bla ME-180 cells, beta-lactamase FRET ratio, 16 h; active compounds read high
# From the text: National Center for Advancing Translational Sciences [NCATS] NIH Chemical Genomics Center [NCGC] U.S. Environmental Protection Agency [EPA] National Institutes of Environmental Health Sciences [NIEHS] National Toxicology Program [NTP] Assay Overview: Transcription factors and their stimulated target gene expression play pivotal roles across many cellular processes including responses to environmental stimuli. Proper regulation of associated pathways is critical to maintain cell health and function. Constitutive activation of transcription factor pathways has been implicated in tumors as it may block cellular functions such as apoptosis and lead to invasion and metastasis. One important transcription factor that stimulates gene expression in response to cytokines, UV radiation, and other stimuli is nuclear factor-kappa B (NF-kB). To measure activation of the NF-kB pathway, the NF-kB-bla ME-180 cell line stably expressed beta-lactamase reporter gene under the regulation of a NF-kB response element was obtained from Invitrogen. This assay allows measurement of the NF-kB pathway activity induced by compounds in a ME-180 cell line. This system quantitates NF-kB activity using a FRET-based assay system where beta-lactamase expression disrupts FRET, allowing for fluorescent measurement of activity.
# Assay Protocol Summary: For toxicology screening, 2,000 cells in 5 uL/well were dispensed into black, clear-bottom 1536-well plates using a Multidrop Combi (Thermo Scientific) dispenser. Following transfer of 23 nL compound or DMSO vehicle by a pin tool, the plates were incubated 16 hr at 37C and 5% CO2.
row,Structure (SMILES),activation
1,C=C(C)C(=O)OCC(C)C,1.27%
2,BrC/C=C/CBr,0.2%
3,Nc1cccc(O)c1,-1.16%
4,CC(C)C=O,-1.3%
5,C=CCCC,-0.388%
6,COc1ccc(N=[N+]([O-])c2ccc(OC)cc2)cc1,0.0779%
7,O=[N+]([O-])c1ccc(CCO)cc1,-0.318%
8,CC(C)(C)OCC1CO1 (stereo not given),0.44%
9,O=Nc1ccc(NO)cc1,-2.26%
10,CC(C)c1ccccc1,-1.2%
11,CC(C)CO,-1.15%
12,Cc1ccc(S(=O)(=O)NC2CCCCC2)cc1,-0.807%
13,CC/C=C/C#N,-2.54%
14,CC(=O)Nc1ccc(N)cc1,-0.653%
15,CC(=O)OCc1ccco1,0.228%
16,C=C(C)C(=O)OCCCCCC,0.571%
17,CCC1CO1 (stereo not given),-0.443%
18,Nc1ccc([N+](=O)[O-])c(N)c1,0.47%
19,CCCCC(CC)CO (stereo not given),-1.43%
20,OC(CCl)CCl,1.2%

row,Structure (SMILES),activation
1,N#CC1(O)CCCCC1,-2.59%
2,C=Cc1ccc(C=C)cc1,0.161%
3,Cc1cc(C)cc([N+](=O)[O-])c1,0.968%
4,CCCCCCCCC/C=C/CC1CC(=O)OC1=O (stereo not given),-0.282%
5,Cc1cccc(C(=O)O)c1,0.0626%
6,O=C1CCCCC1,-1.28%
7,O=C(O)CNC(=O)c1ccc([N+](=O)[O-])cc1,0.89%
8,Nc1cccc(S(=O)(=O)O)c1,-0.968%
9,CCCCCCO,-0.278%
10,CCCCCCCCC,0.37%
11,CC(=O)OC(C)=O,-1.18%
12,Nc1ccc(Cl)cc1[N+](=O)[O-],-1.3%
13,O=C(O)c1ccc(Cl)c(Cl)c1,0.147%
14,Nc1ccccc1[N+](=O)[O-],0.892%
15,Cc1cccc(C(=O)O)c1[N+](=O)[O-],-0.935%
16,Clc1ccc(Cl)c(Cl)c1Cl,0.56% and -0.536%
17,CC#N,-1.06%
18,O=Cc1c(Cl)cccc1Cl,-0.578%
19,CCC(C)(C)C(=O)O,-0.114%
20,NC(=O)CCCCC(N)=O,1.81%
